Mot1-301 SUMO = SUMOylation pathway inhibition by Mot1-301 growth rescue; S. cerevisiae Mot1-301 growth rescue, ATP luminescence, 38.5C; percent above DMSO median, 100 means doubled; growth rescue, % at 18.8 µM; 320,000 tested, 1% active; AID 2716;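 active = every valid replicate shows activation above 250% relative to neutral control wells; inactive = the rest, any valid replicate at or below 250%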
TIM10 inh = TIM10 yeast growth inhibition | S. cerevisiae TIM10 strain growth, BacTiter-Glo luminescence, 24 h | inhibition, % at 10 µM | 330,000 tested, 1.4% active;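 active = inhibition of 40% or more at the single tested concentration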;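 note: wild-type TIM10 isogenic control strain grown at permissive 25 °C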
tim23-1 inh = tim23-1 yeast growth inhibition; inhibition, % at 20 µM; S. cerevisiae tim23-1 growth, BacTiter-Glo luminescence, 24 h; 330,000 tested, 1.3% active;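 active = growth inhibition of the mutant yeast at or above 50%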;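 note: temperature-sensitive mutant grown at 25 °C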
PfHsp90 yeast 2 = growth inhibition of yeast expressing Plasmodium Hsp90; S. cerevisiae expressing PfHsp90, BacTiter-Glo ATP, 48 h; yeast lacking PDR1 and PDR3 efflux regulators; inhibition, % at 9.4 µM; 310,000 tested, 0.32% active; AID 504621;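 active = every replicate shows inhibition above about 80%, whatever the replicate mean, limit read from the data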
tim10-1 inh = growth inhibitors of tim10-1 mutant yeast; S. cerevisiae tim10-1 ts strain growth, BacTiter-Glo, 24 h; inhibition, % at 20 µM; 330,000 tested, 2.2% active;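 active = inhibition of at least 40%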;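 note: mutant grown at 25 °C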
tim23-1 confirm = tim23-1 yeast growth inhibition, confirmed; shares compounds with tim23-1 inh; S. cerevisiae tim23-1 growth, BacTiter-Glo luminescence, 24 h; inhibition, % at 20 µM; 4,400 tested, 83% active; AID 463218;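 active = inhibition above about 39% in either of two replicate wells at 20 µM, limit read from the data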;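 note: temperature-sensitive tim23-1 mutant grown at 25 °C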
Of the large screens only hits and unclear results are named; the others gave an inactive call (follow-up assays come after a bar, where shown). Sampled rows, rich in hits. Any-hit rate of the full collection: about 4.4%.

O=C(CCNC(=O)c1ccc(Cl)cc1)NCC(c1ccco1)N1CCCCC1 (stereo unspecified)	none (no result: PfHsp90 yeast 2)
C/C(CCc1oc2c(Br)cc(Br)cc2c1-c1ccc(C)o1)=N\O	tim23-1 inh 58 | tim23-1 confirm inactive
COc1ccccc1NC(c1cccnc1)c1ccc2cccnc2c1O (stereo unspecified)	none
CNc1nc(N)c(C(=O)C23CC4CC(CC(C4)C2)C3)s1	tim23-1 inh 51 | tim23-1 confirm 50
N#Cc1ccc(C(=O)N2CCC3CC2c2cc(-c4ccc(F)cc4)ccc23)cc1 (stereo unspecified)	none (no result: Mot1-301 SUMO, TIM10 inh, tim23-1 inh, tim10-1 inh)
CCCC(O)(c1ccc(Cl)cc1)C(CN1CCOCC1)c1ccc(Cl)cc1 (stereo unspecified)	Mot1-301 SUMO 291.6, tim23-1 inh 56.8 | tim23-1 confirm inactive
O=Cc1sc(Nc2ccccc2)nc1Cl	tim23-1 inh 51 | tim23-1 confirm 49
Oc1ccc(Cl)cc1CNCc1ccc(Cl)cc1	tim23-1 inh 60.2 | tim23-1 confirm 38.1
CCOC(=O)[C@H]1[C@H]2COc3ccc(Br)cc3[C@@H]2N2C(=O)N(c3ccccc3)C(=O)[C@@]12C	tim23-1 inh 50 | tim23-1 confirm inactive
NC(=O)C1CCN(C(=O)c2ccc3c(=O)n(Cc4ccco4)c(SCC(=O)c4ccccc4)nc3c2)CC1	tim23-1 inh 58 | tim23-1 confirm inactive
O=C(NC1CCCC1)c1c(O)nc2sccn2c1=O	tim23-1 inh 56 (no result: PfHsp90 yeast 2) | tim23-1 confirm inactive
CN1CCC(NC(=O)c2cc(-c3cccc(Br)c3)nc3ccccc23)CC1	none
CC(C)OCCCNC(=O)c1cc(S(=O)(=O)N2CCc3ccccc32)cn1C	none
O=C(Cn1ccc2cc(S(=O)(=O)N3CCCCC3)ccc21)NCc1ccccc1F	none
CCc1ccc2nc(N(CCCN(C)C)C(=O)c3ccc(C(=O)c4ccccc4)cc3)sc2c1	none
Cn1cc(C(=O)c2ccc(Cl)cc2)cc1-c1nc2ccccc2n1C	tim23-1 inh 64 (no result: PfHsp90 yeast 2) | tim23-1 confirm 48
Cc1nn(-c2ccccc2)c(C)c1/C=N/NC(=O)c1cc(C23CC4CC(CC(C4)C2)C3)[nH]n1	tim23-1 inh 53 | tim23-1 confirm 47
CCCCn1cnc2c(oc3ccccc32)c1=O	none
CC12CC3(C)CC(C)(C1)CC(C(=O)NC1=NCCS1)(C2)C3	tim23-1 inh 52 | tim23-1 confirm 40
CSc1nnc(C)c(/C=C/NOCc2ccc(Cl)cc2)n1	tim23-1 inh 54 | tim23-1 confirm 72
Cc1cccn2c(=O)c(/C=C(\C#N)C(=O)NC3CCS(=O)(=O)C3)c(Oc3ccccc3Cl)nc12 (stereo unspecified)	none
C=C1CCC[C@]2(C)C[C@H]3OC(=O)C(CNCC(OC)OC)[C@H]3CC12 (stereo partly specified)	none
O=C(c1ccccc1)N(c1ccccc1)c1ccccc1O	none (no result: Mot1-301 SUMO, TIM10 inh, tim23-1 inh, tim10-1 inh)
COc1ccc2c(c1)C(=O)N(c1ccc(C)cc1C)C(=O)C2	none
CCN(CC)C(=O)[C@H]1C[C@H](CC(=O)NCCC2=CCCCC2)C(=O)N2CCc3c([nH]c4ccc(Cl)cc34)[C@]12C	tim23-1 inh 58 (no result: Mot1-301 SUMO) | tim23-1 confirm inactive
O=C(CCCN1C(=O)/C(=C/c2cccc(Br)c2)SC1=S)N1CCOCC1	tim23-1 inh 53 | tim23-1 confirm inactive
CCOP(=O)(OCC)C(Nc1ccccc1)c1cc(OC)ccc1OC (stereo unspecified)	tim23-1 inh 52 | tim23-1 confirm inactive
COc1ccc(Br)cc1-c1nc(CCl)cs1	tim23-1 inh 51 | tim23-1 confirm 57
Cn1c(=O)c(C(=O)Nc2ccccn2)c(O)c2ccccc21	tim23-1 inh 57.4 (no result: PfHsp90 yeast 2) | tim23-1 confirm 58.5
O=C(Nc1cccc(NC(=O)c2ccco2)n1)c1ccco1	none
Cc1nnc(SCC(=O)N2CCCCC2)n1CC1CCCO1 (stereo unspecified)	tim23-1 inh 69 | tim23-1 confirm inactive
COc1ccc(CN(CC(O)COCc2ccccc2)S(=O)(=O)c2ccccc2Br)cc1OC (stereo unspecified)	tim23-1 inh 50 (no result: Mot1-301 SUMO) | tim23-1 confirm 36
CCCCSC1=C(C#N)C(c2ccccc2C)CC(=O)N1 (stereo unspecified)	tim23-1 inh 51 | tim23-1 confirm 52
C/C=C(\C)CN1CCC(Oc2cccc(C(=O)NCc3ccccn3)c2)CC1	none
COC(=O)C(Cc1ccccc1)NC(=O)c1ccc(NS(=O)(=O)c2ccc3[nH]c(=O)[nH]c3c2)cc1 (stereo unspecified)	none
Cn1cncc1C#Cc1c(C=O)[nH]c2ccccc12	none
COc1cc(/C=C(\C#N)C(=O)NCC2CCCO2)c([N+](=O)[O-])cc1OC (stereo unspecified)	none
CCCN(CC(=O)Nc1ccccc1C)C(=O)c1ccc(N2CCCCC2)c([N+](=O)[O-])c1	none (no result: Mot1-301 SUMO)
CC(=O)Nc1ccc(S(=O)(=O)Nc2ncccn2)cc1	none
CN1C(=O)/C(=C2\SC(N3CCCCCC3)=NC2=O)c2ccccc21	tim23-1 inh 54.7 | tim23-1 confirm 44.0
